# Results as given in PubChem BioAssay (NCATS).
# Records with an inconclusive call do not appear. Values without a mark were called inactive. Active and inactive are the calls of the source. Calls follow the shape of the dose curve; as a rule, active = well fitted cell-killing curve with a large enough effect; inconclusive = small, poorly fitted or top-dose-only effect; inactive = flat fitted curve, though single readings scatter.
# Test: qHTS of pediatric cancer cell lines to identify multiple opportunities for drug repurposing: Confirmatory screen for BT-12 cells (AID 1347112);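 also: viability read after 48 h of compound exposure; nearly all actives have a fitted effect of over 55% in size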
# Settings: BT-12 rhabdoid tumor cells, viability; series mostly up to 45.9 µM; activity change, negative = cytotoxic: at the top concentration
# From the text: Drug repurposing or repositioning has been offered as a strategy for drug development in oncology programs. This approach has special potential for childhood cancers and other rare or orphan diseases, where the expected return on new drug development has been a disincentive to pharmaceuticals.
# In this project we exploit the poly-pharmacology of drugs to discover new indications via phenotypic screening of a panel of 19 well-characterized cell lines derived from solid tumors seen in children and adolescents. The goal is to identify approved drugs with previously unrecognized anticancer properties that has the potential to reveal new mechanisms and biological processes involved in carcinogenesis or drug resistance. We employed a titration-based paradigm (quantitative high-throughput screening or qHTS), where all compounds were tested at multiple concentrations for their effect on cell viability. Concentration-response curves (CRCs) were derived directly from the primary screen, and both potency and efficacy values were used to identify compounds with robust bioactivity profiles. We screened the NIH Chemical Genomics Center (NCGC) Pharmaceutical Collection (NPC) and Mechanism Interrogation Plate (MIPE) small molecule collections of approved and investigational compounds against these cell lines; and measured metabolically active cells after 48 hours of compound treatment as a proxy for cell viability.
# Assay Submitter: Nathalia J. Martinez, National Center for Advancing Translational Sciences, National Institutes of Health, Rockville, MD, USA; email: natalia.martinez@nih.gov
# [1] Shen, M et al. Quantitative high-throughput phenotypic screening of pediatric cancer cell lines identifies multiple opportunities for drug repurposing. Oncotarget 2017 Dec 19;9(4):4758-4772. PMID 29435139.
# The cells were obtained from University of North Carolina (UNC), Pediatric Preclinical Testing Program (PPT), and Coriell Institute (CI).
# qHTS cell viability assay:
# Cells were assayed in growth media at a density of 500-1,000 cells/well. Five microliters of cells were dispensed into 1,536-well, white, solid-bottom, TC-treated plates (Greiner Bio One) using a multidrop dispenser and incubated at 37 degrees C, 5% CO2, under a humidified atmosphere for 5 hours. Twenty-three nanoliters of compounds and controls (neutral control DMSO or positive control bortezomib at final concentration of 2.3 µM) were subsequently transferred by Kalypsys pintool. For primary screens, the MIPE collection was tested at 11-point dilutions (final concentrations range from 0.78 nM to 46 µM) and the NPC collection at 8-point dilutions (final concentrations range from 0.59 nM to 46 µM). Compounds tested in follow-up screens were assayed at 11-point dilutions. Cells were incubated for 48 hours, followed by addition of 3 µL of CellTiter-Glo (Promega). After a 15 min incubation at room temperature, samples were analyzed for luminescence intensity using a ViewLux High-throughput CCD imager equipped with clear filters.
# % is scaled to controls: 0 for no effect and ±100 for the full control effect; potency is read from the fitted curve at half-maximal effect.
Compound,"activity change, negative = cytotoxic",Potency
Clc1ccc(C(c2ccccc2Cl)C(Cl)Cl)cc1 (stereo unspecified),-2.43%,–
CN1CCN(CCCN2c3ccccc3Sc3ccc(Cl)cc32)CC1,–,16.5 µM (active)
CS(=O)(=O)Nc1ccc([N+](=O)[O-])cc1Oc1ccccc1,-13.2%,–
CC#C[C@]1(O)CC[C@H]2[C@@H]3CCC4=CC(=O)CCC4=C3[C@@H](c3ccc(N(C)C)cc3)C[C@@]21C,-17.1%,–
CC(C)NCC(O)c1ccc(O)c(O)c1 (stereo unspecified),–,4.14 µM (active)
NC12CC3CC(CC(C3)C1)C2,11.6%,–
CCCCc1oc2ccccc2c1C(=O)c1cc(I)c(OCCN(CC)CC)c(I)c1,–,79.4 µM (active)
O=C(Nc1ccc([N+](=O)[O-])cc1Cl)c1cc(Cl)ccc1O,–,3.23 µM (active)
CCC1(c2ccccc2)C(=O)NCNC1=O,-12.4%,–
CC[C@@]1(O)C(=O)OCc2c1cc1n(c2=O)Cc2cc3c(CN(C)C)c(O)ccc3nc2-1,–,3.69 µM (active)
O=C1c2c(O)ccc(O)c2C(=O)c2c(NCCNCCO)ccc(NCCNCCO)c21,–,1.85 µM (active)
COC(=O)Nc1nc2ccc(C(=O)c3cccs3)cc2[nH]1,–,0.522 µM (active)
COc1cc2c(c(OC)c1OC)-c1ccc(OC)c(=O)cc1[C@@H](NC(C)=O)CC2,–,0.0631 µM (active)
CC(C)Cc1ccc(C(C)C(=O)O)cc1 (stereo unspecified),-0.0125%,–
NC(=O)NO,-8.6%,–
CS(=O)(=O)CCNCc1ccc(-c2ccc3ncnc(Nc4ccc(OCc5cccc(F)c5)c(Cl)c4)c3c2)o1,–,13.1 µM (active)
